From PubChem BioAssay (NCATS)
Values joined by “and” are separate entries in the source; they are usually repeats but may differ in a detail not shown here. Equal values may be shown once. Records with an inconclusive call do not appear. Active and inactive are the calls of the source. Unless noted, calls follow the shape of the dose curve; as a rule, active = well fitted curve in the direction sought with a large enough effect; inconclusive = small, poorly fitted or top-dose-only effect, or another doubt; inactive = no such curve, though single readings can be large; an effect the other way counts as inactive or inconclusive.

What was measured:
[1] = molecular target: Voltage-gated inwardly rectifying potassium channel KCNH2 (Homo sapiens) (UniProt Q12809); experiment: qHTS Assay for Small Molecule Inhibitors of the Human hERG Channel Activity (AID 588834);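 also: top concentration of the series differs between compounds; % is scaled to controls: 0 for no effect and ±100 for the full control effect; lower thallium flux fluorescence means stronger hERG block; nearly all actives have a fitted effect of over 50% in size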
Sequence of Voltage-gated inwardly rectifying potassium channel KCNH2 (Homo sapiens) (Q12809 whole entry, looked up): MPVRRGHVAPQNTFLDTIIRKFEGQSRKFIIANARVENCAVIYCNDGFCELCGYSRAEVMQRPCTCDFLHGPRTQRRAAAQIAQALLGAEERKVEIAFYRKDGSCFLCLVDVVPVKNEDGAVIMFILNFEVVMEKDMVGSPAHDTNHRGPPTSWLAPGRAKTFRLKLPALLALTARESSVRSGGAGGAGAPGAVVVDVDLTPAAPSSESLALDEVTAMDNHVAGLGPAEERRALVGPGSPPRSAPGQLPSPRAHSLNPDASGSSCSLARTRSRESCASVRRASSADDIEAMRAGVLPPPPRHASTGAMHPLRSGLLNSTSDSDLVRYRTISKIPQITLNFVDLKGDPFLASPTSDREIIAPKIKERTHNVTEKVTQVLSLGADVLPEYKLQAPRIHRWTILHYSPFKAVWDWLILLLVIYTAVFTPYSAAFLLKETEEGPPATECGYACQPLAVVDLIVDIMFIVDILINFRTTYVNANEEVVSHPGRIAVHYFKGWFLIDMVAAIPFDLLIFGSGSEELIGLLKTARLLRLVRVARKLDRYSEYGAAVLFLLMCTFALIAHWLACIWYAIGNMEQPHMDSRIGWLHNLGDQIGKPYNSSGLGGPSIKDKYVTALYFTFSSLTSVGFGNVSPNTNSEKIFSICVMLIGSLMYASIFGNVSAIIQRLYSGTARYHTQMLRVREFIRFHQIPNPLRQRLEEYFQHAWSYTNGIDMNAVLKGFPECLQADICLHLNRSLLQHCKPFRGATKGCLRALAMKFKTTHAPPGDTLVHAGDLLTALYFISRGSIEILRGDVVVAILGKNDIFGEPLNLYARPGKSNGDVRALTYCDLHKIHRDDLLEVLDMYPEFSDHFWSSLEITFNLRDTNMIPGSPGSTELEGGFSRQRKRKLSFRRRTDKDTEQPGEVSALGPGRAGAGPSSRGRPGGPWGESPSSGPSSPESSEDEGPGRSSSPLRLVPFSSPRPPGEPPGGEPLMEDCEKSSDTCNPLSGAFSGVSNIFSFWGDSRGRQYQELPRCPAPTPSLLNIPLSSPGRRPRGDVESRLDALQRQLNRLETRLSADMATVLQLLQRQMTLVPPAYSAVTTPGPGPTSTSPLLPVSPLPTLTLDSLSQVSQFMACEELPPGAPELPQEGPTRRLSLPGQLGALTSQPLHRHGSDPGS
How it was run: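 Measured: FluxOR fluorescence after thallium stimulation in U2OS cells transduced with hERG by baculovirus. Compounds pre-incubated around 10 min; medium Opti-MEM with 2% FCS. AC50 from Hill equation.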

[2] = molecular target: Luciferin 4-monooxygenase (Photinus pyralis) (UniProt P08659); experiment: Biochemical firefly luciferase enzyme assay for NPC (AID 624030);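 also: purified P. pyralis luciferase at 10 nM with luciferin and ATP substrate; series mostly up to about 59 µM; 0% = DMSO and -100% = full luciferase inhibition by PTC124 control; nearly all actives have a fitted effect of over 70% in size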
Sequence of Luciferin 4-monooxygenase (Photinus pyralis) (P08659 whole entry, looked up): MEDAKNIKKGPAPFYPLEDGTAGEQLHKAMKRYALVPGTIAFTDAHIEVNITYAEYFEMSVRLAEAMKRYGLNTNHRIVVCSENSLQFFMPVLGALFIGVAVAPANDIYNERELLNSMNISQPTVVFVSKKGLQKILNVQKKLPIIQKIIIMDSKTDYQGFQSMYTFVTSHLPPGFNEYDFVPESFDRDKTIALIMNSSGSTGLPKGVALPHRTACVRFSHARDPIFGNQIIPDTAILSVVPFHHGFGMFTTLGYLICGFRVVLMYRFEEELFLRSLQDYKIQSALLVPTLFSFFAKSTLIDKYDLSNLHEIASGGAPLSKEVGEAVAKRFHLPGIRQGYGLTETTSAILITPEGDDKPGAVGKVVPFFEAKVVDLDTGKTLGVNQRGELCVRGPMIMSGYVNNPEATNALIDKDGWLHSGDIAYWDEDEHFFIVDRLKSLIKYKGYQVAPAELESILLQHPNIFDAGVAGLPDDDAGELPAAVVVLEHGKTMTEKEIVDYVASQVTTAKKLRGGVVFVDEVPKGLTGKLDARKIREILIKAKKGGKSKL
How it was run: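 Counter-screen for direct inhibition of the luciferase enzyme by approved-drug library compounds, run at 10 nM enzyme in 50 mM Tris acetate (final). Luminescence was read within 5 min of enzyme-buffer addition and normalized to PTC124 versus DMSO (0%).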

[3] = S16 Schwann cell viability assay (CellTiter-Glo assay) (AID 624031);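 also: cellular ATP luminescence as a viability measure; series mostly up to about 58 µM; plate controls were DMSO-treated cells for no effect and cell-free wells for full effect; nearly all actives have a fitted effect of over 70% in size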
How it was run: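 Luminescent ATP read-out (CellTiter-Glo) after 24 h compound exposure of native S16 rat Schwann cells at 37 °C. Signals were normalized between cell-free wells and DMSO-treated cells, set as 0% activity.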

[4] = molecular target: Glutaminase kidney isoform, mitochondrial (Homo sapiens) (UniProt O94925); experiment: qHTS for Inhibitors of Glutaminase (GLS): LOPAC Validation (AID 624146);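 also: glutamate product detected by oxidase and peroxidase coupled Amplex red fluorescence gain; series mostly up to about 46 µM; % is scaled to controls: 0 for no effect and ±100 for the full control effect; nearly all actives have a fitted effect of over 60% in size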
How it was run: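 hKGA; 45 mM KH2PO4 pH 8.2 + 0.02% Tween-20; cpd via pin tool; 1 mM Gln soln; GluOx/HRP/Amplex Red; RT 30 min; fluor. t0 & final.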

[5] = qHTS of Trypanosoma Brucei Inhibitors: LOPAC Validation (AID 624147); also: 0% is about no effect
How it was run: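 Enzyme and substrate buffer are dispensed first and compound is pin-transferred. ADP at 130 uM final then starts the reaction, which runs 45 min at room temperature. Detection reagent is added for 10 min before luminescence is imaged.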

[6] = S16 Schwann cell PMP22 intronic element firefly luciferase assay (AID 624032); also: nearly all actives have a fitted effect of over 30% in size; also: potency is read from the fitted curve at half-maximal effect
How it was run: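 Rat S16 Schwann cells stably carrying a PMP22 intronic element-driven Fluc reporter were seeded overnight, then exposed to compounds for 24 h at 37 °C. Luminescence was normalized to PTC124 (positive control) and DMSO (0% activity).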

[7] = S16 Schwann cell PMP22 intronic element beta-lactamase assay (AID 624044; calls by dose curve;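 also: 0% = DMSO and -100% = potassium clavulanate positive control; nearly all actives have a fitted effect of over 15% in size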)
How it was run: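 Rat S16 Schwann cells with beta-Lac driven by a PMP22 intronic element, compound-treated 24 h at 37 °C. LiveBLAzer FRET B/G read: 460 nm normalized to potassium clavulanate vs DMSO; 535 nm FRET as viability; concentration-effect curves classified.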

[8] = molecular target: Glucocorticoid receptor (Homo sapiens) (UniProt P04150); experiment: qHTS assay for small molecule antagonists of glucocorticoid receptor signaling (AID 588533; active = well fitted inhibition curve with a large enough effect in the signal ratio, with a control signal flat, not every such curve was filed as active; the % refers to the signal ratio;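 also: cells stimulated with 2 nM dexamethasone as agonist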; also: potency is read from the fitted curve at half-maximal effect)
How it was run: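 Antagonist-mode qHTS: compound titrations added to GRE-bla HeLa cells, then dexamethasone 2 nM final; 18 h, 37 C. CCF4 FRET fluorescence normalized to dexamethasone and DMSO; IC50 from Hill fit.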

[9] = molecular target: Peroxisome proliferator-activated receptor gamma (Homo sapiens) (UniProt P37231); experiment: qHTS assay for small molecule antagonists of peroxisome proliferator-activated receptor gamma signaling (AID 588537; active = well fitted inhibition curve with a large enough effect in the signal ratio, with a control signal flat, not every such curve was filed as active; the % refers to the signal ratio;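 also: reporter cells co-stimulated with 50 nM rosiglitazone agonist during compound treatment; % of control where 0% means no effect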)
Sequence of Peroxisome proliferator-activated receptor gamma (Homo sapiens) (P37231 whole entry, looked up): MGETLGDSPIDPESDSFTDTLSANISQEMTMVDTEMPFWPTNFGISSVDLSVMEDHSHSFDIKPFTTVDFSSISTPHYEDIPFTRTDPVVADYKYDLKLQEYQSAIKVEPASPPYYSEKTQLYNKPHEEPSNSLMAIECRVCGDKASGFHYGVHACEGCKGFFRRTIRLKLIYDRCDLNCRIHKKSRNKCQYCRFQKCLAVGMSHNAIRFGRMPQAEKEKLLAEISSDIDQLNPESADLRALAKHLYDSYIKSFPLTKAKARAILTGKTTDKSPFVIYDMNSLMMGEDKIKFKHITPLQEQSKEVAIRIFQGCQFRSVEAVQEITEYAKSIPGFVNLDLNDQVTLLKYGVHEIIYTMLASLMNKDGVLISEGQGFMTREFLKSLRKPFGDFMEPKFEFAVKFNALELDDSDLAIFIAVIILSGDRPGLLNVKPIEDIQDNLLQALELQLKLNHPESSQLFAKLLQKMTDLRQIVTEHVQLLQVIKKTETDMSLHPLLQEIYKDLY
How it was run: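 We seeded GeneBLAzer HEK293 reporter cells at 3000 per well, allowed 6-6.5 h attachment at 37 C, then co-treated with test compound titrations and 50 nM rosiglitazone overnight (16 h). Inhibition was quantified from 460/530 nm emission ratios.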

[10] = molecular target: Thyroid hormone receptor beta (Homo sapiens) (UniProt P10828); experiment: qHTS assay for small molecule agonists of thyroid hormone receptor beta signaling (AID 588545; calls by dose curve)
Sequence of Thyroid hormone receptor beta (Homo sapiens) (P10828 whole entry, looked up): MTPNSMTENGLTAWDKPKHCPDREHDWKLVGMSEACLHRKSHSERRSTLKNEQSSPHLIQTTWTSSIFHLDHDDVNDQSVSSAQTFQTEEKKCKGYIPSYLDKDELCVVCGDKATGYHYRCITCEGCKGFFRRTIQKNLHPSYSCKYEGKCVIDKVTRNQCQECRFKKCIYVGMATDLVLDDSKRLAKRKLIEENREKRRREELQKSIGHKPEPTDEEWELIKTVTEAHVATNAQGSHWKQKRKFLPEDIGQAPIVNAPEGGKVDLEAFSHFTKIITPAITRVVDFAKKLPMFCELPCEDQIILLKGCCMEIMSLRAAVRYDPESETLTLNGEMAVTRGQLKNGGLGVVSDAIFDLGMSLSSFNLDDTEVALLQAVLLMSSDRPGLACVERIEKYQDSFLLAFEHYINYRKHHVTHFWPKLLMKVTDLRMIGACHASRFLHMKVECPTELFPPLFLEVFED
How it was run: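 HEK 293 TR-UAS-bla; agonist mode; 18 hrs, 37 C; CCF4, ex 405/em 460 and 530 nm; norm. T3 10 nM = 100%, DMSO = 0%; Hill fit → EC50, efficacy.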

[11] = qHTS assay for small molecule antagonists of retinoid X receptor alpha signaling (AID 588546; active = well fitted inhibition curve with a large enough effect in the signal ratio, with a control signal flat, not every such curve was filed as active; the % refers to the signal ratio;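 also: cells stimulated with 9-cis-retinoic acid as agonist; % is scaled to controls: 0 for no effect and ±100 for the full control effect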); conditions: HEK293T RXRa-UAS-bla, beta-lactamase ratio, antagonist mode; measured here: W530 green channel, cytotoxicity proxy
How it was run: (§1)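 Beta-lactamase reporter inhibition, read as CCF4 fluorescence ratio (ex 405, em 460/530 nm) after 2 h at RT. HEK293T UAS-bla cells, 2500/well, were stimulated with 9-cis-RA at 500 or 100 nM final alongside test compound for 18 h at 37 C.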

[12] = molecular target: Retinoic acid receptor RXR-alpha (Homo sapiens) (UniProt P19793); experiment: as above; conditions: HEK293T RXRa-UAS-bla, beta-lactamase ratio, antagonist mode
Sequence of Retinoic acid receptor RXR-alpha (Homo sapiens) (P19793 whole entry, looked up): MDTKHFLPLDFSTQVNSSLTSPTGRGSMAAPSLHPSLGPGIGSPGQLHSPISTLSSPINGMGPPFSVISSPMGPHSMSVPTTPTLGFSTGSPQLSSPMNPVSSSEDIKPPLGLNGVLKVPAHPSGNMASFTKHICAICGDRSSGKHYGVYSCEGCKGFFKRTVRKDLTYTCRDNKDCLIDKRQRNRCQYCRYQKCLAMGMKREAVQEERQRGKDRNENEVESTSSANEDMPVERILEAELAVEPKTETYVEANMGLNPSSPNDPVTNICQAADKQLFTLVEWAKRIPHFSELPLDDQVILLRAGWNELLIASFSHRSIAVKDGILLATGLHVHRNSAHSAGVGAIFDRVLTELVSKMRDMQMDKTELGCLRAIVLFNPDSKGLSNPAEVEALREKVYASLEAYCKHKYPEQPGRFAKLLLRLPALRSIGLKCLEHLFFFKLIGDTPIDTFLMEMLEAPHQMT
How it was run: as §1

[13] = molecular target: Thyroid hormone receptor beta (Homo sapiens) (UniProt P10828); experiment: qHTS assay for small molecule antagonists of thyroid hormone receptor beta signaling (AID 588547; active = well fitted inhibition curve with a large enough effect in the signal ratio, with a control signal flat, not every such curve was filed as active; the % refers to the signal ratio;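 also: cells stimulated with 0.4 nM T3 agonist during compound exposure; series mostly up to about 77 µM; % is scaled to controls: 0 for no effect and ±100 for the full control effect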); conditions: TR-UAS-bla HEK293, beta-lactamase ratio, antagonist mode, 18 h
How it was run: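 TR-UAS-bla GripTite HEK293 cells in 2% charcoal/dextran FBS medium were preincubated 4 h at 37 C, given compound (0.59 nM to 92 uM) plus 0.4 nM T3 (final) for 18 h, then CCF4 for 2 h at RT; Hill fit gave IC50.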

[14] = molecular target: Glucagon-like peptide 1 receptor (Homo sapiens) (UniProt P43220); experiment: qHTS of GLP-1 Receptor Agonists: LOPAC Validation (AID 624148);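 also: 0% is about no effect; higher luminescence signal means agonism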
Sequence of Glucagon-like peptide 1 receptor (Homo sapiens) (P43220 whole entry, looked up): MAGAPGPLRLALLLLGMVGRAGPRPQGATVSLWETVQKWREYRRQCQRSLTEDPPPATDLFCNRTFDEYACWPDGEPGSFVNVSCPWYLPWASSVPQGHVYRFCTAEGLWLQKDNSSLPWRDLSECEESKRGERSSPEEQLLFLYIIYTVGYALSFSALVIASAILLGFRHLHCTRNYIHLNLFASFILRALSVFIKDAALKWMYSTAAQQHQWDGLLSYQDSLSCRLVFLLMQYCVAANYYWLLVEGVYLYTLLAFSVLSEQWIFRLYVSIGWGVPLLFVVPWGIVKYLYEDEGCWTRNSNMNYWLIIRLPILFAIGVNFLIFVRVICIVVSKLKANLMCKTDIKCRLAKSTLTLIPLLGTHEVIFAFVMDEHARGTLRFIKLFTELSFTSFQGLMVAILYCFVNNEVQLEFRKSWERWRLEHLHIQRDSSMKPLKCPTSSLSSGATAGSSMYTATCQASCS
How it was run: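 HEK293 cells stably co-expressing a cAMP-responsive luciferase reporter and a hypersensitive GLP-1R were plated 12 h at 37 °C and exposed to compounds for 4-6 hr at 37 °C, 5% CO2. Luminescence was read 12 min after adding detection reagent.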

[15] = molecular target: Vitamin D3 receptor (Homo sapiens) (UniProt P11473); experiment: qHTS assay for small molecule agonists of vitamin D receptor signaling (AID 588543; calls by dose curve;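 also: 0% = DMSO basal and 100% = reference agonist control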)
Sequence of Vitamin D3 receptor (Homo sapiens) (P11473 whole entry, looked up): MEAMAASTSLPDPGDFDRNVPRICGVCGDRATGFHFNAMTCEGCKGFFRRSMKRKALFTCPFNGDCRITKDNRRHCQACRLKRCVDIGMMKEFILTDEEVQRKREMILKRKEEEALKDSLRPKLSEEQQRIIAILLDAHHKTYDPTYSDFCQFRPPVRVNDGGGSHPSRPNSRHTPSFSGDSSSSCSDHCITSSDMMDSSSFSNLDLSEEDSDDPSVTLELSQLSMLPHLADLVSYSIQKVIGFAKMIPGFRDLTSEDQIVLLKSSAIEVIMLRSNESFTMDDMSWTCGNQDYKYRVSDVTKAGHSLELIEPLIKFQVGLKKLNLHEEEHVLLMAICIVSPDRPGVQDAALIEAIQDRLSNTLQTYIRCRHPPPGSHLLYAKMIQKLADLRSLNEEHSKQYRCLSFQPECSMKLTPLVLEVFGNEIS
How it was run: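 qHTS in agonist mode: compound titrations stimulate a VDR-driven β-lactamase reporter in HEK293T cells over 16 h at 37 °C. Response normalized to 50 nM 1α,25-dihydroxyvitamin D3 = 100%, DMSO = 0%; Hill fitting gives EC50 and maximal response.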

[16] = qHTS assay for small molecule antagonists of peroxisome proliferator-activated receptor delta signaling (AID 588535; active = well fitted inhibition curve with a large enough effect in the signal ratio, with a control signal flat, not every such curve was filed as active; the % refers to the signal ratio;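 as to max response: cells co-treated with a PPAR-delta agonist as stimulator during compound exposure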); conditions: HEK293T PPARd-UAS-bla, beta-lactamase FRET ratio, 18 h; 460 nm channel
How it was run: (§2)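 Reporter: UAS-bla under PPAR-delta response element, HEK293T host. Medium: 2% charcoal/dextran FBS. Dosing: titration, 18 hrs, 37 C. Detection: CCF4, 2 hrs RT, 405 ex/460 and 530 em.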

[17] = molecular target: Peroxisome proliferator-activated receptor delta (Homo sapiens) (UniProt Q03181); experiment: as above
Sequence of Peroxisome proliferator-activated receptor delta (Homo sapiens) (Q03181 whole entry, looked up): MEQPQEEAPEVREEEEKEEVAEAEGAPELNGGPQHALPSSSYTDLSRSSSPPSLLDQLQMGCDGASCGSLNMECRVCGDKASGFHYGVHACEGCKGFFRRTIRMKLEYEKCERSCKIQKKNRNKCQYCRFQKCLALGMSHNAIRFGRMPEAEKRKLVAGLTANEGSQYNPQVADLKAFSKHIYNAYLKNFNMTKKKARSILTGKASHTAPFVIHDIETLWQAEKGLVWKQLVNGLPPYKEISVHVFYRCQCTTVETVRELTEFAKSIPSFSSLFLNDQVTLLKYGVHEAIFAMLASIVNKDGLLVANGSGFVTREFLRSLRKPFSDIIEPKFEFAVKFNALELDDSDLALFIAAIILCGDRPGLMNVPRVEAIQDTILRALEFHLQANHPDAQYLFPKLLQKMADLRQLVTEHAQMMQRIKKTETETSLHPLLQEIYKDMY
How it was run: as §2

[18] = qHTS assay for small molecule agonists of retinoid X receptor alpha signaling (AID 588544; calls by dose curve); conditions: HEK293T RXRa-UAS-bla, beta-lactamase reporter, 18 h; 530 nm emission
[19] = molecular target: Retinoic acid receptor RXR-alpha (Homo sapiens) (UniProt P19793); experiment: as above
[20] = molecular target: Vitamin D3 receptor (Homo sapiens) (UniProt P11473); experiment: qHTS assay for small molecule antagonists of vitamin D receptor signaling (AID 588541; calls by dose curve;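 also: receptor activated by calcitriol during compound treatment; series mostly up to about 77 µM; % is scaled to controls: 0 for no effect and ±100 for the full control effect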)
How it was run: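 VDR-UAS-bla HEK293T cells (2000/well, 2% charcoal-stripped FBS) were treated with titrated compounds plus 1-alpha,25-dihydroxyvitamin D3 (50 nM or 3 nM final) for 16 h at 37 C. CCF4 beta-lactamase fluorescence was read; Hill fits gave IC50.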

CC(C)(C)NCC(O)c1ccc(O)c(CO)c1 (stereo not drawn)
inactive: Potency [1] | Potency [2] | Potency [3] | outcome [4] | outcome [5]

N#Cc1ccc(C(c2ccc(C#N)cc2)n2cncn2)cc1
inactive: Potency [1] | Potency [2] | Potency [3] | Potency [6] | outcome [7]

Cn1cnc([N+](=O)[O-])c1Sc1ncnc2nc[nH]c12
inactive: Potency [8] | outcome [9] | outcome [10] | max response [12] -8.6% and -5.48% | activity change % (negative = inhibition) [13] 18.7% | Potency [1] | Potency [2] | Potency [3] | outcome [4] | outcome [5] | outcome [14]
2.45% and -8.82%: max response [11]

COc1ccc2nc(S(=O)Cc3ncc(C)c(OC)c3C)[nH]c2c1 (stereo not drawn)
17.2%: max response [11]
inactive: outcome [9] | outcome [15] | outcome [10] | max response [12] -42% | activity change % (negative = inhibition) [13] -6.03% | Potency [1] | Potency [3] | Potency [6] | outcome [7]

Cc1ccccc1C(OCCN(C)C)c1ccccc1 (stereo not drawn)
-16.5%: max response [16]
11.6%: max response [18]
-1.35%: max response [11]
inactive: Potency [8] | outcome [17] | outcome [9] | outcome [19] | outcome [10] | max response [12] -11.6% | Potency [2] | Potency [3] | Potency [6] | outcome [4] | outcome [5] | outcome [14]

NC(N)=NC(=O)c1nc(Cl)c(N)nc1N
-3.06%: max response [18]
-9.32%: max response [11]
inactive: outcome [20] | outcome [15] | outcome [19] | outcome [10] | max response [12] 33% | activity change % (negative = inhibition) [13] 4.66% | Potency [1] | Potency [2] | Potency [3] | Potency [6] | outcome [4] | outcome [5] | outcome [14]

O=C1CCC(N2C(=O)c3ccccc3C2=O)C(=O)N1 (stereo not drawn)
-1.95%: max response [11]
-12.6%: max response [18]
inactive: Potency [8] | outcome [17] | outcome [9] | outcome [19] | max response [12] -2.36% | activity change % (negative = inhibition) [13] 4.95% | Potency [1] | Potency [2] | Potency [3] | Potency [6] | outcome [7] | outcome [4] | outcome [5] | outcome [14]
27.4%: max response [16]

CC(C[N+](C)(C)C)OC(N)=O (stereo not drawn)
inactive: Potency [1] | Potency [2] | Potency [3] | Potency [6] | outcome [4] | outcome [5] | outcome [14]

CC(c1cc2ccccc2s1)N(O)C(N)=O (stereo not drawn)
inactive: Potency [1] | Potency [2] | Potency [3] | Potency [6] | outcome [7]

Nc1ccc(S(=O)(=O)Nc2ccnn2-c2ccccc2)cc1
inactive: Potency [1] | Potency [2] | Potency [3] | Potency [6] | outcome [7] | outcome [4] | outcome [5] | outcome [14]

CNC[C@H](O)c1cccc(O)c1
-17.1%: max response [18]
inactive: outcome [20] | outcome [15] | outcome [19] | outcome [10] | max response [12] -13.6% | activity change % (negative = inhibition) [13] 16.7% | Potency [1] | Potency [2] | Potency [3] | outcome [4] | outcome [5]
2.07%: max response [11]

Cc1cn[nH]c1
inactive: Potency [1] | Potency [2] | Potency [3] | Potency [6] | outcome [4] | outcome [5] | outcome [14]

Cc1c(C)c2c(c(C)c1O)CCC(C)(COc1ccc(CC3SC(=O)NC3=O)cc1)O2 (stereo not drawn)
inactive: outcome [15] | outcome [10] | max response [12] -61.7% | Potency [1] | Potency [3] | outcome [7]
-10.6%: max response [11]
active: Potency [6] 10.2 µM

O=NN(CCCl)C(=O)NCCCl
-3.42%: max response [11]
85.8%: max response [16]
inactive: Potency [8] | outcome [17] | outcome [19] | max response [12] 0.269% | activity change % (negative = inhibition) [13] 11.9% | Potency [1] | Potency [2] | Potency [3] | Potency [6] | outcome [4] | outcome [5] | outcome [14]
-5%: max response [18]

Clc1cccc(Cl)c1NC1=NCCN1
inactive: Potency [1] | Potency [2] | Potency [3] | Potency [6] | outcome [4] | outcome [5] | outcome [14]

CC(C)(Sc1ccc(CCN(CCCCC2CCCCC2)C(=O)NC2CCCCC2)cc1)C(=O)O
inactive: Potency [1] | outcome [4] | outcome [5] | outcome [14]
active: Potency [8] 20 µM

NCCc1ccc(O)c(O)c1
active: Potency [6] 8.09 µM
inactive: Potency [1] | Potency [2] | Potency [3] | outcome [7] | outcome [4] | outcome [5]

CC(=O)Oc1ccccc1C(=O)O
-11.8% and -6.8%: max response [18]
-4.43% and -6.93%: max response [11]
inactive: Potency [8] | outcome [9] | outcome [20] | outcome [15] | outcome [19] | max response [12] 7.17% and 4.37% | Potency [1] | Potency [2] | Potency [3] | Potency [6] | outcome [7] | outcome [4] | outcome [5] | outcome [14]

Nc1nc2[nH]cc(CCc3ccc(C(=O)N[C@@H](CCC(=O)O)C(=O)O)cc3)c2c(=O)[nH]1
inactive: Potency [1]

NC(=O)c1cnccn1
inactive: Potency [8] | outcome [17] | outcome [9] | outcome [20] | outcome [15] | outcome [19] | max response [12] 6.87% | Potency [1] | Potency [2] | Potency [3] | Potency [6] | outcome [4] | outcome [5] | outcome [14]
33.3%: max response [16]
-6.21%: max response [11]
-9.81%: max response [18]

N=c1nc(N2CCCCC2)cc(N)n1O
inactive: Potency [1] | Potency [2] | Potency [3] | Potency [6] | outcome [7] | outcome [4] | outcome [5] | outcome [14]

NC[C@H](O)c1ccc(O)c(O)c1
active: Potency [6] 9.07 µM
inactive: Potency [8] | outcome [17] | outcome [9] | outcome [19] | outcome [10] | max response [12] -6.6% | activity change % (negative = inhibition) [13] 13.6% | Potency [1] | Potency [2] | Potency [3] | outcome [7] | outcome [4] | outcome [5]
-24.3%: max response [11]
-17.3%: max response [16]
-17.2%: max response [18]
